Screens from PubChem BioAssay.
S2 tox: cell viability loss in ATXN counter-screen. S2 cells (HEK-293 line with an ATXN2-luciferase reporter) viability, CellTiter-Fluor protease fluorescence, 24 h. Potency, µM (titrated, usually from 56.7 µM), actives largely listed as cytotoxic. 0.49% of 400,000 active; also: nearly all actives have a fitted effect of over 40% in size
TDP1 cell noCPT: qHTS for Inhibitors of human tyrosyl-DNA phosphodiesterase 1 (TDP1): qHTS in cells in absence of CPT | DT40 Tdp1-/- hTDP1 cells, no CPT, ATP luminescence, 48 h | Potency, µM (series often up to 46.2 µM), inactives show at the highest dose activity change, negative = growth inhibition, actives largely listed as inhibitors | 15% of 420,000 active; also: % is scaled to controls: 0 for no effect and ±100 for the full control effect; nearly all actives have a fitted effect of over 55% in size
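Growth of hTDP1-complemented DT40 Tdp1-knockout cells is measured by ATP luminescence after at least 48 hr compound exposure at 37 °C, with DMSO substituting for the 20 nM CPT used in the parallel screen.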
TDP1 cell CPT: growth inhibition of DT40 Tdp1-/-;hTDP1 cells with camptothecin (screen for TDP1 inhibitors); chicken DT40 Tdp1-/-;hTDP1 cells + 20 nM CPT, ATP luminescence, 48 h; AID 686979; Potency, µM (doses to about 46.2 µM), for inactives: at the highest dose activity change, negative = growth inhibition, most hits filed as inhibitors; 12% of 420,000 active; also: % is scaled to controls: 0 for no effect and ±100 for the full control effect; nearly all actives have a fitted effect of over 55% in size
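Cell growth measured by CellTiter-Glo luminescence after a minimum 48 h, 37 C compound exposure with 20 nM CPT in Tdp1-knockout DT40 cells stably expressing hTDP1, seeded 400/well; qHTS titration format.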
HepG2 viability: counter-screen for TGF-b inhibitors: cytotoxicity in HepG2 cells. HepG2 CAGA-GFP viability, ATP luminescence, 18 h. Potency, µM (series often up to 46.1 µM), without a hit: at the highest dose activity change, negative = cytotoxicity, usual class: cytotoxic. 0.76% of 410,000 active. AID 588856
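CellTiter-Glo luminescence gave cytotoxicity after 18 hours at 37 degrees C. The cells were HepG2 CAGA-GFP in 1% FBS DMEM, stimulated with 500 pg/mL TGF-beta after compound addition. %Activity was normalised to no-cell wells (complete cell-killing) and DMSO (no toxicity), and curves were fitted and classified.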
ATXN2 expr inh: ATXN2 expression inhibition. 0.72% of 360,000 active. AID 1745845. Potency, µM (titrated, usually from 57 µM), for the others: top-dose activity change, negative = inhibition, actives largely listed as inhibitors. HEK-293 ATXN2-luciferase reporter, luminescence, 24 h; also: % is scaled to controls: 0 for no effect and ±100 for the full control effect; nearly all actives have a fitted effect of over 55% in size
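qHTS (up to 57 uM final) was run with 24 h compound exposure of reporter cells at 37 °C. Each well was multiplexed: SteadyGlo luminescence measured ATXN2-luciferase expression after a fluorogenic Gly-Phe-AFC viability readout (25 uM final).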
TGFb inhibitor: inhibitors of TGF-b signaling; HepG2 CAGA-GFP TGF-b/SMAD3 reporter, GFP fluorescence, 18 h; TGF-beta stimulated, 500 pg/mL final; Potency, µM (highest dose often 46.1 µM), inactives show top-dose activity, negative = inhibition, usual class: inhibitors; 1.2% of 410,000 active; AID 588855; also: % is scaled to controls: 0 for no effect and ±100 for the full control effect; nearly all actives have a fitted effect of over 65% in size
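HEPG2 CAGA-GFP cells (1000/well, DMEM with 1% FBS) were pre-incubated 2 h at 37 degrees C, given compound by pin tool, then stimulated with TGF-beta at 500 pg/mL final for 18 h before per-cell GFP fluorescence imaging.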
* marks the source's active call; other numbers are inactive results; i = inactive; u = inconclusive; x = no result shown. This is a sample that favours compounds with a hit; in the whole collection about 17% have one here. Calls follow the shape of the dose curve; as a rule, active = well fitted curve in the direction sought with a large enough effect; inconclusive = small, poorly fitted or top-dose-only effect, or another doubt; inactive = no such curve, though single readings can be large; an effect the other way counts as inactive or inconclusive. Potency is read from the fitted curve at half-maximal effect.

SMILES	S2 tox	TDP1 cell noCPT	TDP1 cell CPT	HepG2 viability	ATXN2 expr inh	TGFb inhibitor
O=C(C(Cc1ccccc1)NS(=O)(=O)c1cccc2cccnc12)N1CCc2ccccc21 (centres undefined)	i	u	u	-1.9%	2.1%	-9.6%
COCCCNC(=O)c1c(N)n(-c2ccc(S(N)(=O)=O)cc2)c2nc3ccccc3nc12	u	-16.4%	-12.1%	1.0%	-14.2%	0.7%
Cc1ccc(Nc2cc(C)c(C#N)c3nc4ccccc4n23)c(C)c1	i	13µM*	14.6µM*	-3.2%	1.8%	-4.5%
CC(=O)c1ccc(C2CC34CNS(=O)(=O)C3CC2O4)cc1 (centres undefined)	x	x	x	-29.3%	x	-15.6%
CCOc1ccc(C2=NC(c3ccc(OC)cc3)=Nc3ccc(Cl)cc3N2)cc1	i	20.6µM*	u	-8.2%	52.0%	-1.6%
COc1ccc(C(=O)CC2(C(=O)O)CCCCC2)cc1	u	-4.1%	-14.8%	-12.4%	-37.3%	-22.2%
CCS(=O)c1ccccc1C(=O)OC(C)C(=O)Nc1ccc(S(=O)(=O)N2CCCC2)cc1 (centres undefined)	i	u	13µM*	-1.2%	0.6%	-12.9%
O=C(O)c1ccccc1-c1nc2ccccc2[nH]1	i	-23.7%	-1.1%	-18.9%	23.0%	-10.9%
CCN(CC)C1CCN(C(=O)c2cc(COc3ccc(-n4cncn4)cc3)on2)C1 (centres undefined)	i	2.4%	0.1%	13.8%	-5.8%	-4.0%
Cc1ccc(S(=O)(=O)N2CCCC2C(=O)NCCc2ccccc2)cc1 (centres undefined)	i	14.6µM*	-14.1%	-1.5%	-19.6%	12.3%
CCOC(=O)N1CCN(CCC(=O)c2ccc(Cl)cc2)CC1	i	3.26µM*	2.31µM*	-58.6%	-3.3%	u
CCCC[C@@H]1CCCO[C@@](C(=O)NCc2ccccn2)(C(F)(F)F)C1	i	u	18.4µM*	4.3%	-29.8%	u
C=CCOc1ccc(C=CC(=O)c2c(O)c(OC)c(OC)c(OC)c2OC)cc1	i	16.4µM*	16.4µM*	-27.9%	-38.3%	-12.1%
CCOC(=O)Cn1c(=O)n(C2CCCCC2)c2nc(-c3ccc(C(C)C)cc3)nc(C(N)=O)c21	i	x	x	3.8%	5.4%	u
CCOC(=O)c1[nH]c2ccc(Cl)cc2c1NC(=O)/C=C/c1ccc2c(c1)OCO2	x	u	u	10.4%	u	24.7%
Cc1nc2sccn2c1CN1CCOc2ccc(CN3C[C@@H](C)O[C@@H](C)C3)cc2C1	i	8.2µM*	10.3µM*	x	x	x
O=C(N/N=C/c1ccc2c(c1)OCO2)C(=O)Nc1cccc(Cl)c1	i	-1.7%	3.9%	-1.1%	-2.6%	-4.3%
CCOC(=O)CC(=O)CSc1ccc2nnc(-c3cccc(F)c3)n2n1	u	-25.9%	-10.5%	-8.0%	-5.3%	7.9%
CCCc1nc(N2CCN(S(=O)(=O)c3ccc(Cl)cc3)CC2)c2c(C)c(C)sc2n1	i	u	u	3.6%	-20.6%	1.9%
CCc1ccc(OCC(=O)NCC(c2ccc(OC)cc2)N2CCOCC2)cc1 (centres undefined)	x	u	u	-5.9%	x	u
CC(OC(=O)CN1C(=O)c2ccccc2C1=O)C(=O)NC1CCCCC1 (centres undefined)	i	2.2%	-6.9%	-7.2%	1.2%	-5.3%
O=C1NC(c2ccc(Br)cc2)=N/C1=C/c1ccco1	i	u	7.31µM*	4.8%	21.2%	-0.3%
COc1ccc(Cl)cc1C(=O)NNC(=O)c1cccs1	i	-17.4%	u	-5.2%	41.1%	-0.1%
Nc1nn2c(-c3ccccc3)cc(=O)[nH]c2c1N=Nc1ccc(Br)cc1	i	16.4µM*	u	-22.3%	x	-18.7%
COc1cccc(CNC(=O)C2CCC(CNc3c(N4CCC(C)CC4)c(=O)c3=O)CC2)c1 (centres undefined)	i	-14.7%	-10.2%	-10.0%	1.7%	0.0%
SMILES	S2 tox	TDP1 cell noCPT	TDP1 cell CPT	HepG2 viability	ATXN2 expr inh	TGFb inhibitor
O=C(N/N=C/c1ccc(OC(F)F)cc1OC(F)F)c1ccc(Br)cc1	i	20.6%	-10.3%	0.8%	-3.1%	-6.4%
COc1ccc(-c2csc3ncnc(N4CCN(S(=O)(=O)c5cccs5)CC4)c23)cc1	u	u	u	-0.9%	-19.8%	u
COc1ccc(NC(=O)C(C)n2c(C)c3cnn(-c4ccccc4)c(=O)c3c2C)cc1Cl (centres undefined)	i	18.4µM*	23.1µM*	-35.4%	-13.2%	u
COc1cc(NC(=O)C2CC(c3cccc(OC)c3OC)=NO2)cc(OC)c1OC (centres undefined)	u	15.8µM*	14.1µM*	-17.7%	-33.6%	12.1%
O=C(NCc1cccc(Cl)c1)C1Cc2c(-c3ccccc3)ccnc2O1 (centres undefined)	u	16.4µM*	29.1µM*	-23.9%	-14.2%	0.1%
CCCC(=O)NC(c1ccccc1OC)c1ccc2cccnc2c1O (centres undefined)	i	4.11µM*	4.11µM*	-21.1%	u	-15.4%
CCOC(=O)c1c(C)[nH]c(CCC(=O)NCc2ccc(N(C)C)cc2)c1C	x	18.4µM*	u	-3.3%	x	0.0%
Cc1cccc(C(=O)OCC(=O)c2c(N)n(CC(C)C)c(=O)n(C)c2=O)c1[N+](=O)[O-]	i	18.4µM*	u	-7.2%	-11.7%	-10.1%
COc1ccc(CCN=C(N)C(C)c2ccccc2)cc1OC (centres undefined)	i	u	-17.3%	3.7%	-15.4%	-9.6%
CN(C)S(=O)(=O)c1ccc(=S)[nH]c1	i	u	-9.4%	1.5%	x	7.6%
CNC[C@@H](O)[C@@H](O)[C@H](O)[C@H](O)CO	x	x	x	x	10.8%	x
Cc1cccc(N(Cc2cc3ccccc3[nH]c2=O)S(=O)(=O)c2ccccc2)c1	i	u	u	1.8%	-2.1%	15.9%
CCCCN(C)C(=O)c1ccc(Nc2nc(C(N)Cc3ccc(C(F)(F)F)cc3)cs2)nc1 (centres undefined)	31.6µM*	11.6µM*	8.2µM*	11.2µM*	-1.1%	u
O=S(=O)(c1ccc(Br)s1)N1CCN(c2ccnc3cc(Cl)ccc23)CC1	i	18.4µM*	u	9.3%	-24.7%	-41.8%
Cc1ccc(Cl)cc1N1CCN(C(=O)c2ccc3nc[nH]c3c2)CC1	i	u	u	-25.7%	0.0%	u
